Screening data (PubChem BioAssay)
HP1b binding inh: HP1-beta chromodomain-methylated histone interaction inhibition. AID 540317. Potency, µM (highest dose often 114 µM), most hits filed as inhibitors. P83916. 0.56% of 390,000 active. AlphaScreen HP1-beta / biotin-H3K9me3 peptide binding; further: nearly all actives have a fitted effect of over 70% in size
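AlphaScreen: HP1-beta (50 nM) preformed 30 min with biotin-H3(1-18)K9me3 peptide (50 nM) in PBS pH 7.4, 0.01% Tween-20. Compound added for 30 min at RT, then streptavidin donor/nickel chelate acceptor beads (10 ug/mL) for 30 min.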
JMJD2A Tudor inh: inhibitors of human JMJD2A Tudor domain. O75164. AlphaScreen JMJD2A-Tudor / H3K4me3 peptide binding. Potency, µM (doses to about 114 µM), most hits filed as inhibitors. 4.4% of 390,000 active; further: nearly all actives have a fitted effect of over 50% in size
Target sequence (O75164 whole entry, looked up, the tested form may be a part): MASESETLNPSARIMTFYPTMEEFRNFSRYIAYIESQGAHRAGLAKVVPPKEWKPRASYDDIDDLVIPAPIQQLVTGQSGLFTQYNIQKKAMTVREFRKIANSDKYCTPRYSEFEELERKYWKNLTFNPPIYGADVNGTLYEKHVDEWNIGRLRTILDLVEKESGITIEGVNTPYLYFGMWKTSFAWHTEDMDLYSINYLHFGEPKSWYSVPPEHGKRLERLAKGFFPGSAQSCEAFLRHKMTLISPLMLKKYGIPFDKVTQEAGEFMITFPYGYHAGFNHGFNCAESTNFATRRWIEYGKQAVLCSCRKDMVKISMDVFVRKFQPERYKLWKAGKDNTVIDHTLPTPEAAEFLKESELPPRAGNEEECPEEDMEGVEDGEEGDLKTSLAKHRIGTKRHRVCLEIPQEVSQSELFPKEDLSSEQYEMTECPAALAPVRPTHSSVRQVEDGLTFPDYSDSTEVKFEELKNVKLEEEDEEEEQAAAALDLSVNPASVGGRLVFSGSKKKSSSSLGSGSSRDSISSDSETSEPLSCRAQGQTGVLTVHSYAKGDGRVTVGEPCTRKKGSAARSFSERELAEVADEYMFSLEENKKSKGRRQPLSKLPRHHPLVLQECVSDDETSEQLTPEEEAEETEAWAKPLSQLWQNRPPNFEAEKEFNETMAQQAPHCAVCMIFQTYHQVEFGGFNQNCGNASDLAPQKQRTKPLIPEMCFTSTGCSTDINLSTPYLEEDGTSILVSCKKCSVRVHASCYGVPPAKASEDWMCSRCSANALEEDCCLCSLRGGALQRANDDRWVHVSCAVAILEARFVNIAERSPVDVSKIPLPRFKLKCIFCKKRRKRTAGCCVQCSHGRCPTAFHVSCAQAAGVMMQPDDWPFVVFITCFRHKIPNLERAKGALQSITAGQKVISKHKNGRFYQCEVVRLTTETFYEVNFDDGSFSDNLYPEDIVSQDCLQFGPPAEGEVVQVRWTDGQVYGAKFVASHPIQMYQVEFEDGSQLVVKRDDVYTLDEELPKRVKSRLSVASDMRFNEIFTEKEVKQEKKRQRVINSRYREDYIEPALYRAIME
BAZ2B inh: BAZ2B (human) inhibition; Q9UIF8; AlphaScreen BAZ2B-H3K14Ac peptide displacement; Potency, µM (highest dose often 114 µM), usual class: inhibitors; 4.4% of 360,000 active; further: nearly all actives have a fitted effect of over 60% in size
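Multi-concentration screen (max 110 uM) measuring displacement of acetylated histone H3 peptide from BAZ2B by AlphaScreen, using 50 nM protein, 50 nM peptide and 10 ug/mL streptavidin donor plus Ni-chelate acceptor beads.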
PLK1 PBD inh: inhibitors of human PLK1 polo-box domain binding. Plk1 PBD binding of FITC phosphopeptide, fluorescence polarization. P53350. Potency, µM, usual class: inhibitors. 2.8% of 360,000 active. AID 720504; further: series mostly up to about 57 µM; nearly all actives have a fitted effect of over 65% in size
G9a block: G9a (human) methyltransferase inhibition; 8.8% of 350,000 active; G9a H3K9 monomethylation, AlphaScreen, 2 h; Potency, µM (titrated, usually from 102 µM), actives largely listed as inhibitors; Q96KQ7; further: nearly all actives have a fitted effect of over 75% in size
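G9a (20 nM) was preincubated 15 min with compound, then reacted 2 h at room temperature with 500 nM biotin-H3K9 peptide and 20 µM SAM. Monomethyl-H3K9 detected by AlphaScreen using anti-H3K9me1 antibody.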
ALOX12 inh: blocks human arachidonate 12S-lipoxygenase | Potency, µM (titrated, usually from 108 µM), usual class: inhibitors | 1.1% of 580,000 active | purified 12hLO, xylenol orange hydroperoxide absorbance | P18054
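Hydroperoxide product was detected by ferrous iron/xylenol orange as the 573 to 405 nm absorbance ratio. Arachidonic acid at 40 uM (final) was turned over for 30 min at room temperature by 150 nM human 12hLO, pH 7.0 Hepes buffer, after 15 min compound preincubation.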
A number is an active result; ! = repeats disagree; [ ] = remark or other dose. This is a sample that favours compounds with a hit; in the whole collection about 9% have one here. The call rests on the fitted dose curve; in most records, active means well fitted curve in the direction sought with a large enough effect; inconclusive means small, poorly fitted or top-dose-only effect, or another doubt; inactive means no such curve, though single readings can be large; an effect the other way counts as inactive or inconclusive.

Screening Cc1cc(C)c(NC(=O)Cn2cc(S(=O)(=O)Cc3ccccc3F)c3ccccc32)c(C)c1 returned HP1b binding inh inactive, JMJD2A Tudor inh inactive, BAZ2B inh inactive, G9a block inactive and ALOX12 inh inconclusive.
For Cc1csc(NC(=O)c2ccc3c(c2)OCO3)n1 the results were HP1b binding inh inactive, JMJD2A Tudor inh inactive, BAZ2B inh inactive, PLK1 PBD inh inactive, G9a block inactive and ALOX12 inh inactive.
Screening Cc1cc(NC(=O)c2ccccc2Cl)no1 returned HP1b binding inh inactive, JMJD2A Tudor inh inactive, BAZ2B inh inactive, PLK1 PBD inh inactive, G9a block inactive and ALOX12 inh inactive.
`Cc1ccc(NC(=O)Cn2cnc3c(oc4ccccc43)c2=O)cc1` gave HP1b binding inh inactive, JMJD2A Tudor inh inconclusive, BAZ2B inh inactive, G9a block inconclusive and ALOX12 inh inactive.
`CCCCn1c(=O)[nH]c(=O)c2c1nc(CN1CCN(S(=O)(=O)c3ccccc3)CC1)n2CC` gave ALOX12 inh inactive.
Cc1ccc2nc(C)cc(N/N=C/c3ccccc3O)c2c1 was read as HP1b binding inh inactive, JMJD2A Tudor inh inactive, BAZ2B inh inactive, PLK1 PBD inh inactive, G9a block inactive and ALOX12 inh inactive.
Screening O=c1[nH]c(=S)c2ncn(-c3ccccc3)c2[nH]1 returned HP1b binding inh inactive, JMJD2A Tudor inh 14.1µM, BAZ2B inh inconclusive, PLK1 PBD inh 26.7µM, G9a block 25.1µM and ALOX12 inh inconclusive.
Screening O=C(O)c1ccc(N/N=C/c2ccc(OC(=O)c3cccc(Cl)c3)cc2)cc1 returned HP1b binding inh inconclusive, JMJD2A Tudor inh inactive[11.4 µM], BAZ2B inh 50µM, PLK1 PBD inh 21µM, G9a block inactive[12.7 µM] and ALOX12 inh inconclusive.
Screening CCCC1=NN2C(=N)/C(=C\c3ccc(SCc4ccco4)o3)C(=O)N=C2S1 returned HP1b binding inh inconclusive, JMJD2A Tudor inh 50µM, BAZ2B inh 45µM, PLK1 PBD inh 24µM and G9a block 8.9µM.
`O=C(CC1OCC2CCCN2C1=O)Nc1ccc([N+](=O)[O-])cc1` (stereo not drawn) gave HP1b binding inh inactive, JMJD2A Tudor inh inactive, BAZ2B inh inactive, PLK1 PBD inh inactive, G9a block 8.91µM and ALOX12 inh inactive.
Cc1cccc(NC(=O)c2ccc(-n3cnc4cccnc43)cc2)c1C was read as HP1b binding inh inactive, JMJD2A Tudor inh inactive, BAZ2B inh inactive, G9a block inactive and ALOX12 inh inactive.
COc1cc(S(=O)(=O)NCc2ccccc2Cl)ccc1-n1cnnn1 was read as HP1b binding inh inactive, JMJD2A Tudor inh inactive, BAZ2B inh inconclusive, PLK1 PBD inh inactive, G9a block 13µM and ALOX12 inh inactive.
`Cc1cc2cc(CNC(=S)Nc3ccc(OC(F)(F)F)cc3)ccc2[nH]1` gave HP1b binding inh inactive, JMJD2A Tudor inh inconclusive, BAZ2B inh inactive, PLK1 PBD inh inactive, G9a block inactive and ALOX12 inh 32µM.
For O=C(Nc1ccccc1N1CCCCC1)c1cc(S(=O)(=O)N2CCOCC2)ccc1Cl the results were HP1b binding inh inactive, JMJD2A Tudor inh inactive, BAZ2B inh inconclusive, PLK1 PBD inh inactive, G9a block inactive and ALOX12 inh inactive.
Screening Cc1ccc(-n2nc(C(=O)c3ccccc3)n3c(=O)c(Cc4ccccc4)nnc23)cc1 returned HP1b binding inh inactive, JMJD2A Tudor inh inactive, PLK1 PBD inh inactive and ALOX12 inh inactive.
CCOc1ccc(N(C(=O)OC(C)(C)C)C(=O)c2ccc(O[Si](C)(C)C(C)(C)C)cc2)c(I)c1 was read as HP1b binding inh inactive and JMJD2A Tudor inh inactive.
`CCCCN1/C(=C/c2cccc[n+]2C)Sc2cc(NC(C)=O)ccc21` gave HP1b binding inh inactive, JMJD2A Tudor inh 28.2µM, BAZ2B inh inactive, PLK1 PBD inh inactive, G9a block 44.7µM and ALOX12 inh inconclusive.
`O=C(c1[nH]c(C(F)(F)F)nc1-c1ccccc1)N1CCN(Cc2c(F)cccc2Cl)CC1` gave PLK1 PBD inh inactive and ALOX12 inh inactive.
`CC(=O)Nc1ccc(CN2CCN(CCC(C)C)C(CCO)C2)cc1` (stereo not drawn) gave HP1b binding inh inactive, JMJD2A Tudor inh inactive, BAZ2B inh inactive, PLK1 PBD inh inactive, G9a block inactive and ALOX12 inh inactive.
Screening O=C1CSC(=S)N1/N=C/c1cccnc1 returned HP1b binding inh inactive, JMJD2A Tudor inh inactive, BAZ2B inh inactive, PLK1 PBD inh inconclusive, G9a block 7.1µM and ALOX12 inh inactive.
For O=C(CN1C(=O)NC2(CCCC2)C1=O)Nc1cnc2ccccc2c1 the results were ALOX12 inh inactive.
COc1cc(C(C)=O)ccc1OCC(=O)Nc1cc(Cl)ccc1-n1cncn1 was read as HP1b binding inh inactive, JMJD2A Tudor inh inactive, BAZ2B inh inactive, PLK1 PBD inh inactive, G9a block inactive and ALOX12 inh inactive.
Cn1cnc(S(=O)(=O)N2C[C@@H](Oc3cccnc3)C[C@@H]2C(=O)N2CCOCC2)c1 was read as ALOX12 inh inactive.
For O=C(Nc1cccc2ccccc12)O[C@@H]1CO[C@H]2[C@@H]1OC[C@@H]2NC(=S)Nc1ccc(Cl)cc1 the results were ALOX12 inh 35.5µM.
`O=C(Oc1cccc(C(=S)N2CCOCC2)c1)c1ccc([N+](=O)[O-])cc1` gave HP1b binding inh inconclusive, JMJD2A Tudor inh inconclusive, BAZ2B inh inconclusive, PLK1 PBD inh inactive, G9a block 32µM and ALOX12 inh inactive.
CS(=O)(=O)Cc1cccc(C(=O)Oc2ccccc2Br)c1 was read as ALOX12 inh inactive.
For Cc1ccccc1-c1nc2c3c4c(sc3ncn2n1)CN(C)CC4 the results were ALOX12 inh inactive.
For O=C(NC1C[C@H]2CC[C@@H](C1)N2C(=O)c1ccc(Br)o1)c1ccncc1 (stereo partly drawn) the results were ALOX12 inh inactive.
`O=C(CNC(=O)c1ccco1)Nc1ccc(F)cc1` gave HP1b binding inh inactive, JMJD2A Tudor inh inactive, BAZ2B inh inactive, PLK1 PBD inh 27µM, G9a block inactive[12.7 µM] and ALOX12 inh inactive.
